Data reported in PubChem BioAssay (NCATS).
“And” between values parts separate entries of the source, which are not always exact repeats. Equal values may be shown once. Inconclusive results are not listed. A call without a number means that no potency is given here. More than one record can exist for a structure, and the calls need not agree. The source made the active and inactive calls. Unless noted, calls follow the shape of the dose curve; as a rule, active = well fitted curve in the direction sought with a large enough effect; inconclusive = small, poorly fitted or top-dose-only effect, or another doubt; inactive = no such curve, though single readings can be large; an effect the other way counts as inactive or inconclusive.

Legend:
[1] = P-glycoprotein substrates identified in KB-3-1 adenocarcinoma cell line, qHTS therapeutic library screen (AID 1346986); also: nearly all actives have a fitted effect of over 60% in size;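 also: potency is read from the fitted curve at half-maximal effect; potency is for cytotoxicity meaning loss of cell viability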
Summary of the method: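 In 1536-well format, 500 cells/well received pinned compound titrations and were incubated 72 h, 5% CO2. Viability was read by CellTiter-Glo; cytotoxic if AC50 < 10 uM and efficacy >50%.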

[2] = P-glycoprotein substrates identified in KB-8-5-11 adenocarcinoma cell line, qHTS therapeutic library screen (AID 1346987); also: nearly all actives have a fitted effect of over 65% in size; also: potency is read from the fitted curve at half-maximal effect
Summary of the method: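 Compounds are pinned in dose-response onto KB-8-5-11 cells (500 cells/well, colchicine-free medium) and left 72 h at 37 degree C. CellTiter-Glo luminescence then yields AC50 values.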

[3] = qHTS to identify inhibitors of the type 1 interferon - major histocompatibility complex class I in skeletal muscle: primary screen against the NCATS Mechanism Interrogation Plate v5.0 (MIPE) Libary (AID 1347411); also: nearly all actives have a fitted effect of over 65% in size; also: potency is read from the fitted curve at half-maximal effect
Summary of the method: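 Luminescence from CRISPR HiBit-tagged endogenous HLA-B in human myoblasts reported MHC class I level after 24 h of IFN-beta (4 ng/ml) plus compound. Compounds ran as 11-point 1:3 series, top 46 uM final.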

[4] = Primary qHTS for inhibitors of nuclear receptor binding SET domain protein 2 (NSD2) in an isogenic RCH-ACV NSD2 p.E1099K mutant (9B) (AID 1645876); also: nearly all actives have a fitted effect of over 70% in size; also: potency is read from the fitted curve at half-maximal effect
[5] = Primary qHTS for inhibitors of nuclear receptor binding SET domain protein 2 (NSD2) in an RCH-ACV wild type WT cells (2C) (AID 1645877); also: nearly all actives have a fitted effect of over 70% in size; also: potency is read from the fitted curve at half-maximal effect
[6] = target: Glutathione peroxidase 1 (Homo sapiens) (UniProt P07203); assay: Primary qHTS Assay for Inhibitors of Recombinant Selenoprotein Glutathione Peroxidase 1 (GPX1) (AID 1845191); also: nearly all actives have a fitted effect of over 65% in size; also: potency is read from the fitted curve at half-maximal effect
Summary of the method: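 GR-coupled readout: NADPH consumption tracked by fluorescence, ex 340/em 450 nm, at t=0 and after 15 min at RT. Final mix 10 nM GPX1, 1 mM GSH, 0.5 mM CHP, 0.5 mM NADPH, 100 nM GR, 0.01% BSA, following 30 min enzyme–compound preincubation.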

[7] = target: Phospholipid hydroperoxide glutathione peroxidase GPX4 (Homo sapiens) (UniProt P36969); assay: Primary qHTS Assay for Inhibitors of Recombinant Selenoprotein Glutathione Peroxidase 4 (GPX4) (AID 1845192); details: outcome: dose series up to 50 µM unless noted; also: nearly all actives have a fitted effect of over 65% in size; also: potency is read from the fitted curve at half-maximal effect
Summary of the method: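 Steps: GPX4 plus compound, 30 min RT; add GR/GSH/NADPH master mix; start with cumene hydroperoxide; read 340/450 nm fluorescence at 0 and 15 min. Finals were 200 nM GPX4, 1 mM GSH, 0.5 mM CHP, 0.5 mM NADPH, 100 nM GR.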

[8] = qHTS drug screen for cell cycle checkpoint inhibitors in PARPi-resistant BRCA-mutant ovarian cancer cell lines. (AID 1963452; calls by dose curve); details: PEO1/OlaR viability, CellTiter-Glo luminescence, 96 h, stronger effect = lower value
Summary of the method: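 PEO1, PEO4 and PEO1/OlaR ovarian cancer cells, 600 per well, exposed 96 h at 37C to a dilution series. Viability read by CellTiter-Glo luminescence, normalized to DMSO and empty wells; activity summarized as Z-AUC.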

[9] = target: Calcium and integrin-binding protein 1 (Homo sapiens) (UniProt Q99828); assay: Primary qHTS for Identification of Calcium Integrin Binding Protein 1 (CIB1) Competitor (AID 1508620);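 also: GST tagged CIB1 binding a fluorescein labelled alphaIIb integrin peptide tracer; top concentration of the series differs between compounds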
Summary of the method: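 Fluorescence polarization competition: GST-tagged CIB1 (1 uM final) preincubated with compound 15 min at room temperature, then FITC-labelled alphaIIb peptide (100 nM final) added. After 15 min at room temperature, polarization read at Ex 480/Em 540.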

[10] = target: Cytochrome P450 2D6 (Homo sapiens) (UniProt P10635); assay: Cytochrome P450 family 2 subfamily D member 6 (CYP2D6) small molecule antagonists: luciferase biochemical (cell-free) qHTS assay (AID 1645840; active = well fitted curve in the direction sought with a large enough effect in the repeat runs; an effect the other way counts as inactive or inconclusive; also: series mostly up to about 57 µM; nearly all actives have a fitted effect of over 55% in size)
Summary of the method: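 P450-Glo CYP2D6 system: proluciferin substrate converted by enzyme to luciferin, read by luminescence proportional to activity. Enzyme-substrate mix with compound 10 min at room temperature, then NADPH regeneration 1 h before detection reagent.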

[11] = target: Cytochrome P450 2C9 (Homo sapiens) (UniProt P11712); assay: Cytochrome P450 family 2 subfamily C member 9 (CYP2C9) small molecule antagonists: luciferase biochemical (cell-free) qHTS assay (AID 1645842; active = well fitted curve in the direction sought with a large enough effect in the repeat runs; an effect the other way counts as inactive or inconclusive; also: potency is read from the fitted curve at half-maximal effect; nearly all actives have a fitted effect of over 55% in size)
Summary of the method: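 P450-Glo CYP2C9 system: proluciferin substrate with enzyme in mix containing 0.4% BSA, 10 min at room temperature, then NADPH regeneration solution added and incubated 1 h at 37C. Detection reagent stopped reaction; luminescence read after 20 min as RLU.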

[12] = qHTS for Inhibitors of Ubiquitin-specific Protease USP2a Using CHOP2 as the Reporter: K633 Counterscreen (AID 652168); also: series mostly up to about 57 µM
Summary of the method: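 Detection-system control: fluorescence of K48-linked DiUb-4IQF substrate (100 nM as added) tracked over time, Ex 525/Em 598, with pinned compounds and no enzyme, in pH 8 Tris buffer containing beta-mercaptoethanol and 0.05% Chaps.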

[13] = qHTS for Inhibitors of Ubiquitin-specific Protease USP2a Using CHOP2 as the Reporter: Cytotox Assay (AID 652170);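 also: HCT116 human colon cancer cells at 600 per well; series mostly up to about 46 µM; nearly all actives have a fitted effect of over 70% in size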
Summary of the method: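 Cytotoxicity read as ATP luminescence (CellTiter-Glo) after 72 hr compound treatment at 37 deg C. Cells: HCT116, 600/well in DMEM plus 10% FBS. Normalization between DMSO-treated cells and cell-free wells.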

[14] = target: Ubiquitin carboxyl-terminal hydrolase 2 (Homo sapiens) (UniProt O75604); assay: qHTS for Inhibitors of Ubiquitin-specific Protease USP2a Using CHOP2 as the Reporter: K484 Substrate (AID 652173); details: USP2 cleavage of DiUb K48 IQF substrate, fluorescence;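 also: cleavage of internally quenched K48 di-ubiquitin substrate measured as rising fluorescence over time; potency is read from the fitted curve at half-maximal effect; nearly all actives have a fitted effect of over 70% in size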
Summary of the method: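 Kinetic fluorescence (Ex 525/Em 598) tracked cleavage of an internally quenched K48 di-ubiquitin substrate, added as a 100 nM solution. The enzyme was added as a 5 nM USP2 solution before compound pinning, with no-enzyme controls. Buffer: Tris pH 8, beta-mercaptoethanol, CHAPS.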

[15] = measured here: PEO1 parental Z-AUC

Chain of Phospholipid hydroperoxide glutathione peroxidase GPX4 (Homo sapiens) (P36969 whole entry, looked up): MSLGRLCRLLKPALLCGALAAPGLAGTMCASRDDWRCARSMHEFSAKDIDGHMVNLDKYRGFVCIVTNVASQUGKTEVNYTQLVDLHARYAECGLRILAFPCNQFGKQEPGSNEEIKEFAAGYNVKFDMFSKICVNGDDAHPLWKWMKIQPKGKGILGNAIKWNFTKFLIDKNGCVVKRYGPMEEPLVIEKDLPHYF
Chain of Glutathione peroxidase 1 (Homo sapiens) (P07203 whole entry, looked up): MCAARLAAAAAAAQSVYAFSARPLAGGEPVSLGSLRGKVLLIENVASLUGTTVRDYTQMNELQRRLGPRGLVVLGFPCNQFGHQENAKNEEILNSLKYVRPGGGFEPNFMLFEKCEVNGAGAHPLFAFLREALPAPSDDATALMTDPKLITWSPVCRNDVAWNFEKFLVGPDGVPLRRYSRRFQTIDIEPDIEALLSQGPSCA
Chain of Calcium and integrin-binding protein 1 (Homo sapiens) (Q99828 whole entry, looked up): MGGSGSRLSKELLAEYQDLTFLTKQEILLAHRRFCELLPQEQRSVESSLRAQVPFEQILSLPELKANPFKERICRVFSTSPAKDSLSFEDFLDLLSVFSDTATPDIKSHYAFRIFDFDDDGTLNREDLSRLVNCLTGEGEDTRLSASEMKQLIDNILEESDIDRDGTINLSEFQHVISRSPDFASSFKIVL
Chain of Cytochrome P450 2C9 (Homo sapiens) (P11712 whole entry, looked up): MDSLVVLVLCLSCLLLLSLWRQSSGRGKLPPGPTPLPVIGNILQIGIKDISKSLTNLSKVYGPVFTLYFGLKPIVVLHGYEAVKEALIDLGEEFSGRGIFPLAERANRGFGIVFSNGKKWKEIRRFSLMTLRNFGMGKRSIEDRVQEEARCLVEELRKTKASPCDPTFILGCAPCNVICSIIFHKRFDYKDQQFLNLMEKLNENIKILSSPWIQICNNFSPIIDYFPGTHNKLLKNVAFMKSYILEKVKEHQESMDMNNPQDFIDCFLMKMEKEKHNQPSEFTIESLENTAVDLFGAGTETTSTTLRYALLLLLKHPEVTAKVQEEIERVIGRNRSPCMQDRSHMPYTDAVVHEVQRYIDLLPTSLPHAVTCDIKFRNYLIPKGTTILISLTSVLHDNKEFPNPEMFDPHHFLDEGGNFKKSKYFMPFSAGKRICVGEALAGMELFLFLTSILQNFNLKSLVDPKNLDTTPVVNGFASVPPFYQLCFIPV
Chain of Cytochrome P450 2D6 (Homo sapiens) (P10635 whole entry, looked up): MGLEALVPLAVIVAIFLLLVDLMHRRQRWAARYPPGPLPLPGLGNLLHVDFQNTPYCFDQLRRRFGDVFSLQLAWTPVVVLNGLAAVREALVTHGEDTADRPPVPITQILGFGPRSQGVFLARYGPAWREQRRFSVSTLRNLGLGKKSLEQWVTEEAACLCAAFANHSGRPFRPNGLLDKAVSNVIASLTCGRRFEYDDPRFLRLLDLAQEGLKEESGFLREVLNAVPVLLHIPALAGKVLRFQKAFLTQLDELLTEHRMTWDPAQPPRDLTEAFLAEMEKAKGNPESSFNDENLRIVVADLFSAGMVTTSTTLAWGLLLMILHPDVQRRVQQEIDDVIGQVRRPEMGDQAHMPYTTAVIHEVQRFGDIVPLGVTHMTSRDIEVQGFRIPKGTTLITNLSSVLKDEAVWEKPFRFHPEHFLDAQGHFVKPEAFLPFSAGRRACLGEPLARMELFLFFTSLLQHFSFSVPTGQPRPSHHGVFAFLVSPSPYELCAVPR
Chain of Ubiquitin carboxyl-terminal hydrolase 2 (Homo sapiens) (O75604 whole entry, looked up): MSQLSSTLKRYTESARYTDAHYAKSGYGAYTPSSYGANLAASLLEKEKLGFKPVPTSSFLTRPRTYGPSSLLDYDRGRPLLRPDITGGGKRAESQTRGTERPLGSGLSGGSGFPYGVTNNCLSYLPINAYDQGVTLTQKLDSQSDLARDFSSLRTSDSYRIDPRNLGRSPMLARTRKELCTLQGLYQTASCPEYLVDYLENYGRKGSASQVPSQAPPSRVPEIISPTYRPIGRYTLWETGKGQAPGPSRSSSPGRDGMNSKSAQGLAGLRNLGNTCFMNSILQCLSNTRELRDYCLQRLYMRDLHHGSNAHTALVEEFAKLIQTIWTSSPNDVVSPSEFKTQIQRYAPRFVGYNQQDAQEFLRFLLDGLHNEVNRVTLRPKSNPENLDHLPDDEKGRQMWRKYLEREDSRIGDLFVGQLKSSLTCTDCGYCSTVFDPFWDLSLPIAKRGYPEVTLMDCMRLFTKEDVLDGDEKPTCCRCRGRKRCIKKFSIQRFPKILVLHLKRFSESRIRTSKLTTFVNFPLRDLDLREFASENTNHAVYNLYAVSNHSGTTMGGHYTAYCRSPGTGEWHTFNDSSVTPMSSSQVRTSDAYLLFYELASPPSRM

Question: Which Potency [1] does the source give for `C[C@H]1COCCN1c1cc(C2(S(=O)(=O)C3CC3)CC2)nc(-c2ccc(NC(=S)NCCO)cc2)n1` here?
Answer: 103 nM (active)

Question: And the Potency [2]?
Answer: 731 nM (active)

Question: And the Potency [3]?
Answer: 208 nM (active)

Question: What about the Potency [4] of the same compound?
Answer: 59 nM (active)

Question: What about the Potency [5] of the same compound?
Answer: 0.0934 µM (active)

Question: What about the Potency [6] of the same compound?
Answer: inactive

Question: And the Potency [7]?
Answer: inactive

Question: And the Z-AUC [8]?
Answer: -1.32 (inactive)

Question: What about the Z-AUC [8, 15] of the same compound?
Answer: -1.07

Question: What about the Z-AUC ([8]; measured here: PEO4 Z-AUC) of the same compound?
Answer: -1.96

Question: What does the source list for `CCCCCC1CC1CC1CC1CCCCCCCC(=O)O` (configuration not stated)?
Answer: Potency [1]: inactive; Potency [2]: inactive; Potency [4]: inactive; Potency [5]: inactive

Question: For `O=C(Nc1cc(Oc2cc(F)c(NC(=O)C3(C(=O)Nc4ccc(F)cc4)CC3)cc2F)ccn1)C1CC1`, which Potency [1] is on record?
Answer: 5170 nM (active)

Question: And the Potency [2]?
Answer: 4610 nM (active)

Question: And the Potency [3]?
Answer: 18600 nM (active)

Question: What about the Potency [4] of the same compound?
Answer: 2.59 µM (active) and inactive

Question: What about the Potency [5] of the same compound?
Answer: 2.59 µM (active) and inactive

Question: And the Potency [6]?
Answer: inactive

Question: What about the Z-AUC [8] of the same compound?
Answer: -0.419 (inactive)

Question: And the Z-AUC [8, 15]?
Answer: 0.97

Question: And the Z-AUC ([8]; measured here: PEO4 Z-AUC)?
Answer: -0.43

Question: Which Potency [1] does the source give for `CN(C)CC1CCn2cc(c3ccccc32)C2=C(C(=O)NC2=O)c2cn(c3ccccc23)CCO1` (configuration not stated) here?
Answer: inactive

Question: What about the Potency [2] of the same compound?
Answer: inactive

Question: What about the Potency [4] of the same compound?
Answer: 13000 nM (active)

Question: What about the Potency [5] of the same compound?
Answer: 16.4 µM (active)

Question: For `O=C1CCCC2=C1C1(CCCC1)N=C(Nc1nc3ccccc3o1)N2`, which Potency [1] is on record?
Answer: inactive

Question: What about the Potency [2] of the same compound?
Answer: inactive

Question: What about the outcome [9] of the same compound?
Answer: inactive

Question: What about the Potency [4] of the same compound?
Answer: inactive

Question: What about the Potency [5] of the same compound?
Answer: inactive

Question: What about the Potency [6] of the same compound?
Answer: inactive

Question: With `CC1CN(CC(=O)Nc2ccc3c(c2)Cc2cccc(-c4cc(=O)cc(N5CCOCC5)o4)c2S3)CC(C)O1` (configuration not stated) as the compound, how does the Potency [1] read?
Answer: inactive

Question: And the Potency [2]?
Answer: inactive

Question: And the Potency [10]?
Answer: inactive

Question: What about the Potency [11] of the same compound?
Answer: 2680 nM (active)

Question: Which Potency [1] does the source give for `COc1ccc2nc3ccc(OC)cc3c(SCCCN)c2c1` here?
Answer: inactive

Question: And the Potency [2]?
Answer: inactive

Question: What about the Potency [4] of the same compound?
Answer: inactive

Question: For `NC(=O)c1nc(F)c[nH]c1=O`, which Potency [1] is on record?
Answer: inactive

Question: What about the Potency [2] of the same compound?
Answer: inactive

Question: What about the Potency [3] of the same compound?
Answer: inactive

Question: And the Potency [4]?
Answer: inactive

Question: And the Potency [5]?
Answer: inactive

Question: And the Potency [6]?
Answer: 20200 nM (active)

Question: And the Potency [7]?
Answer: 9.04 µM (active) and 22.4 µM (active)

Question: And the Z-AUC [8]?
Answer: -0.413 (inactive)

Question: And the Z-AUC [8, 15]?
Answer: -0.874

Question: What about the Z-AUC ([8]; measured here: PEO4 Z-AUC) of the same compound?
Answer: -0.858

Question: Which outcome [12] does the source give for `O=C(Nc1ccc(S(=O)(=O)Nc2nccs2)cc1)c1cc(-c2ccccc2)nc2ccccc12` here?
Answer: inactive

Question: What about the outcome [13] of the same compound?
Answer: inactive

Question: And the Potency [14]?
Answer: 1370 nM (active)

Question: What about the Potency [1] of the same compound?
Answer: inactive

Question: What about the Potency [2] of the same compound?
Answer: inactive

Question: And the outcome [9]?
Answer: inactive

Question: What about the Potency [6] of the same compound?
Answer: inactive

Question: With `O=C1NC(=O)/C(=C\c2ccc3nccc(-c4ccncc4)c3c2)S1` as the compound, how does the Potency [1] read?
Answer: 1160 nM (active)

Question: What about the Potency [2] of the same compound?
Answer: 1460 nM (active)

Question: What about the Potency [4] of the same compound?
Answer: 326 nM (active)

Question: For `CC1=CC(=O)C(C(C)C)=C/C1=N/OC(=O)c1ccccc1C`, which Potency [1] is on record?
Answer: inactive

Question: What about the Potency [2] of the same compound?
Answer: inactive

Question: And the Potency [4]?
Answer: 8200 nM (active)

Question: What about the Potency [5] of the same compound?
Answer: 11.6 µM (active)

Question: With `CC(=O)Nc1ccc(C(=O)NC(C)(C)C)cc1` as the compound, how does the Potency [1] read?
Answer: inactive

Question: And the Potency [2]?
Answer: inactive

Question: And the Potency [3]?
Answer: inactive

Question: What about the Potency [4] of the same compound?
Answer: inactive

Question: What about the Potency [5] of the same compound?
Answer: inactive

Question: And the Z-AUC [8]?
Answer: 1.04 (inactive)

Question: And the Z-AUC [8, 15]?
Answer: 0.805

Question: What about the Z-AUC ([8]; measured here: PEO4 Z-AUC) of the same compound?
Answer: 0.364
